# In ChEMBL document CHEMBL1961873, “Compounds: GSK PKIS; Assays: Nanosyn kinase panel” (2012):
# Tests used:
# [1] = biological target: Sphingosine kinase 1 (Homo sapiens) (UniProt Q9NYA1); settings: at 1 µM;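 further: mean SPHK1 inhibition value reported from the GSK PKIS kinase panel screen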
# [2] = biological target: T1, Sphingosine kinase 2 (Homo sapiens) (UniProt Q9NRA0); settings: at 0.1 µM
# T1 sequence (whole entry): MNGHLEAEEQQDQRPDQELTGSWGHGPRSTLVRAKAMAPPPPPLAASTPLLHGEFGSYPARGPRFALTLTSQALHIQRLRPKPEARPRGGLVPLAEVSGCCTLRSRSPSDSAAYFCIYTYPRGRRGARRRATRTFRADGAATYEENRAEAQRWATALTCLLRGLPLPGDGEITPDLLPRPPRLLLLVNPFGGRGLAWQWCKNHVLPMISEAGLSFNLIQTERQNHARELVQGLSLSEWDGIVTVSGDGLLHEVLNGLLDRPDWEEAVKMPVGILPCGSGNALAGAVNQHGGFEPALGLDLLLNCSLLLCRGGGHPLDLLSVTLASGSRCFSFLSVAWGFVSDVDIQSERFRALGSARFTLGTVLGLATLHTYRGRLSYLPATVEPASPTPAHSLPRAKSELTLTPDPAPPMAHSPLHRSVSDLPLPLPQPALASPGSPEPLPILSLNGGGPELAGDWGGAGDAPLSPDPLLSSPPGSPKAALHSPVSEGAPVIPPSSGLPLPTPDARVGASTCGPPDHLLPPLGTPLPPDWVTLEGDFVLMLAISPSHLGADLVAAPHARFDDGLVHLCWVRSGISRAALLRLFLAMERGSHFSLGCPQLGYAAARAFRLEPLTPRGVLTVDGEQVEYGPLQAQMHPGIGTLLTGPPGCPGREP
# [3] = biological target: T1, Sphingosine kinase 2 (Homo sapiens); settings: at 1 µM
# [4] = biological target: Casein kinase II subunit alpha (Homo sapiens) (UniProt P68400); settings: at 0.1 µM
# [5] = biological target: Casein kinase II subunit alpha (Homo sapiens) (UniProt P68400); settings: at 1 µM
# [6] = biological target: T2, Inhibitor of nuclear factor kappa-B kinase subunit alpha (Homo sapiens) (UniProt O15111); settings: at 0.1 µM
# T2 sequence (whole entry): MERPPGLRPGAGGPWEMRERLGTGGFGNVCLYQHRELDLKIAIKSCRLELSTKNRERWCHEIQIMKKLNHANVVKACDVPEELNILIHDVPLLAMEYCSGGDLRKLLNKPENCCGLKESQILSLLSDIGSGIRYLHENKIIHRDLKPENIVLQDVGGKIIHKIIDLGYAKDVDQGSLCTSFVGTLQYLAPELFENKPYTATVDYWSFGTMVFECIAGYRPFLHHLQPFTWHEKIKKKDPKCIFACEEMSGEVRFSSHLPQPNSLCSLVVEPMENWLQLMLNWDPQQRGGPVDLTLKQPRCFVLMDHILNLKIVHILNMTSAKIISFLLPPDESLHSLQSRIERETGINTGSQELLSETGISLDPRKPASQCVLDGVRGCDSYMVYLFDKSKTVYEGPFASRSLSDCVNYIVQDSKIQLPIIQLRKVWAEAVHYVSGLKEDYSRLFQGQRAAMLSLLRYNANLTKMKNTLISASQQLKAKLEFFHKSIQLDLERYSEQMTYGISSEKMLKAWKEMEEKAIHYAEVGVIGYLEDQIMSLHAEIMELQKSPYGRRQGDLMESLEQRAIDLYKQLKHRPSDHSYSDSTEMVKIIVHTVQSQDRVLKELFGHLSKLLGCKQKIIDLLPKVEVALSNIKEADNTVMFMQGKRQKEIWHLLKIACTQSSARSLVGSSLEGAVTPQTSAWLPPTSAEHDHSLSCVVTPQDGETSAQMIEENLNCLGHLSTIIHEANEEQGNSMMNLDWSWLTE
# [7] = biological target: T2, Inhibitor of nuclear factor kappa-B kinase subunit alpha (Homo sapiens); settings: at 1 µM
# [8] = biological target: T3, Inhibitor of nuclear factor kappa-B kinase subunit beta (Homo sapiens) (UniProt O14920); settings: at 0.1 µM
# T3 sequence (whole entry): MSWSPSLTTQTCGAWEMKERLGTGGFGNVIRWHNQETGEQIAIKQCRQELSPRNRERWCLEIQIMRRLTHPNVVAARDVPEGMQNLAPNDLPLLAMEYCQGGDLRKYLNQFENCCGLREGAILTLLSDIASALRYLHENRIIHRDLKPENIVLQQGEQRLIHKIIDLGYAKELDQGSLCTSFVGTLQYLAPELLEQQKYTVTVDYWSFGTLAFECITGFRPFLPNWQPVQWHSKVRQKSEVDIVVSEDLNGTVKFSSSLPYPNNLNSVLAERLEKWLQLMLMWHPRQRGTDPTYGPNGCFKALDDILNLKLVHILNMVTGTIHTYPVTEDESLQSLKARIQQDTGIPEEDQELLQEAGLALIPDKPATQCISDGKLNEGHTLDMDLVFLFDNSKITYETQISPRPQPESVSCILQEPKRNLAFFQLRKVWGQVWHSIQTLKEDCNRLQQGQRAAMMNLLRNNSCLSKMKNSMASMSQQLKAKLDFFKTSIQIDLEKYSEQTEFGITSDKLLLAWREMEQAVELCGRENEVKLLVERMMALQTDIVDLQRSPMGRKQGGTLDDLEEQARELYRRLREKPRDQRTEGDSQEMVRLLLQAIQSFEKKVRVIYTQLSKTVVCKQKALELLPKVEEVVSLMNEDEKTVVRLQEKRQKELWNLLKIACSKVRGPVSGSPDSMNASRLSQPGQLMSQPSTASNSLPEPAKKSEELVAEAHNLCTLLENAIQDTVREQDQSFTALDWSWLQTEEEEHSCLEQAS
# [9] = biological target: T3, Inhibitor of nuclear factor kappa-B kinase subunit beta (Homo sapiens); settings: at 1 µM
# [10] = biological target: T4, Inhibitor of nuclear factor kappa-B kinase subunit epsilon (Homo sapiens) (UniProt Q14164); settings: at 0.1 µM
# T4 sequence (whole entry): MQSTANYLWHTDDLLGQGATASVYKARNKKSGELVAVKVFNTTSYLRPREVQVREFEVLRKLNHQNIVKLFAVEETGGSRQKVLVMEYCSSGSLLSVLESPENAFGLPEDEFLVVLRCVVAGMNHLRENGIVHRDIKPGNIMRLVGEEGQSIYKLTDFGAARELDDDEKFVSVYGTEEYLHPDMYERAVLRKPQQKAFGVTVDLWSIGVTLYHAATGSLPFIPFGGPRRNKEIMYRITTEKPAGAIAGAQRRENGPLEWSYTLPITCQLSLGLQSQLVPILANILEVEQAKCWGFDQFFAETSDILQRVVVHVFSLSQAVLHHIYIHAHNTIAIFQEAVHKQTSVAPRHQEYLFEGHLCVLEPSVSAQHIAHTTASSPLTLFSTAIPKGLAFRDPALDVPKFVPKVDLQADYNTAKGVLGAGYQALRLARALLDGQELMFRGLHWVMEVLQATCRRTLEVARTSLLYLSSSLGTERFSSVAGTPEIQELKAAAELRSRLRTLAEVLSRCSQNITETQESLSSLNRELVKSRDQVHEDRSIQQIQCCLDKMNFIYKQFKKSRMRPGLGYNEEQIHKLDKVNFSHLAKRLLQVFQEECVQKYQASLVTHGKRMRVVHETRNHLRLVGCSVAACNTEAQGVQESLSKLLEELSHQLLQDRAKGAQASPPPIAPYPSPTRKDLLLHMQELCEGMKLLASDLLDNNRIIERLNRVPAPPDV
# [11] = biological target: T4, Inhibitor of nuclear factor kappa-B kinase subunit epsilon (Homo sapiens); settings: at 1 µM
# [12] = biological target: T5, Serine/threonine-protein kinase Nek1 (Homo sapiens) (UniProt Q96PY6); settings: at 0.1 µM
# T5 sequence (whole entry): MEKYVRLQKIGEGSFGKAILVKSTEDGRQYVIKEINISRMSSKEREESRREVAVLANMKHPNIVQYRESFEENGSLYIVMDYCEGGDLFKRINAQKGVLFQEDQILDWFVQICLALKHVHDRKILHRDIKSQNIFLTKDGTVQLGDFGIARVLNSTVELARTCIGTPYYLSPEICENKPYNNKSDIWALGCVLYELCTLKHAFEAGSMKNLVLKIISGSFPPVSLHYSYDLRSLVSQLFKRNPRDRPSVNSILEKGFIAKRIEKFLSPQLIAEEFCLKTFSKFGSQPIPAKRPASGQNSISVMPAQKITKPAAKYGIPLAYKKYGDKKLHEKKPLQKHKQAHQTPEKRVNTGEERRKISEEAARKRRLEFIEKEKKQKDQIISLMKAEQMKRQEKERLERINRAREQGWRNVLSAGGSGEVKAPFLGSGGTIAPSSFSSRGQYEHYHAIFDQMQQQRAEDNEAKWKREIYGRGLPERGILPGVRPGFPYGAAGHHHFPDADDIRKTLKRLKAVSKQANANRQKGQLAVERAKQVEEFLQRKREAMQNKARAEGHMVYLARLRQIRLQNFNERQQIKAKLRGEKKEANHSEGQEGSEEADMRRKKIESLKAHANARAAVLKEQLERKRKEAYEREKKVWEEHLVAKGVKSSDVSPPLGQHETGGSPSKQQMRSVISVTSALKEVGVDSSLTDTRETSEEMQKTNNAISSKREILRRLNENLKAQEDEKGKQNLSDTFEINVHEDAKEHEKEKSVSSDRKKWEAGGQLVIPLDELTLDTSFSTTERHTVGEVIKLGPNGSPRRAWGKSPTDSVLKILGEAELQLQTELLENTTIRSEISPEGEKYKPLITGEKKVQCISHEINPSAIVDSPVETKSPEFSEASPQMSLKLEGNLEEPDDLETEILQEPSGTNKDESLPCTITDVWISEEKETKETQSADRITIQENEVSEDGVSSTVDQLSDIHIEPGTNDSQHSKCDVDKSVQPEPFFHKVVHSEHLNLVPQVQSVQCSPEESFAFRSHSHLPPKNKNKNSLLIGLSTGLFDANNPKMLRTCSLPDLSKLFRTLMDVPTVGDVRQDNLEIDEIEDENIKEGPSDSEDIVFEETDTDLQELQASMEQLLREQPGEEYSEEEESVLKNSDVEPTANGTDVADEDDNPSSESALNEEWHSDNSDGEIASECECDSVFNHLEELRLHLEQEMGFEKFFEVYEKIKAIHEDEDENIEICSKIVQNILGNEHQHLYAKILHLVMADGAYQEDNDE
# [13] = biological target: T5, Serine/threonine-protein kinase Nek1 (Homo sapiens); settings: at 1 µM
# [14] = biological target: T6, Serine/threonine-protein kinase Nek2 (Homo sapiens) (UniProt P51955); settings: at 0.1 µM
# T6 sequence (whole entry): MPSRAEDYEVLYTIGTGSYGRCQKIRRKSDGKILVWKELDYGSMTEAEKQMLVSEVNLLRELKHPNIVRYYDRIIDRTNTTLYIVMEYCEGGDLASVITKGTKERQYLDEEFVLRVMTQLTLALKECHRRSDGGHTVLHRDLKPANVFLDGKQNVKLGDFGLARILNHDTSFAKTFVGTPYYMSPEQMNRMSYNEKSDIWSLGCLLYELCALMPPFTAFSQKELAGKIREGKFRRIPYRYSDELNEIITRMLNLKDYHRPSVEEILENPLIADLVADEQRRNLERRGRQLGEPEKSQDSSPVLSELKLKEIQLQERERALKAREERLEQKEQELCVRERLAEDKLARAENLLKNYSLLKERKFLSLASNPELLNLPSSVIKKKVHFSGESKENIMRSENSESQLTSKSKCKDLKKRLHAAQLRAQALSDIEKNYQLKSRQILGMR
# [15] = biological target: T6, Serine/threonine-protein kinase Nek2 (Homo sapiens); settings: at 1 µM
# [16] = biological target: Serine/threonine-protein kinase Nek6 (Homo sapiens) (UniProt Q9HC98); settings: at 0.1 µM
# [17] = biological target: Serine/threonine-protein kinase Nek6 (Homo sapiens) (UniProt Q9HC98); settings: at 1 µM
# [18] = biological target: Serine/threonine-protein kinase Nek7 (Homo sapiens) (UniProt Q8TDX7); settings: at 0.1 µM
# [19] = biological target: Serine/threonine-protein kinase Nek7 (Homo sapiens) (UniProt Q8TDX7); settings: at 1 µM
# [20] = biological target: T7, Serine/threonine-protein kinase Nek9 (Homo sapiens) (UniProt Q8TD19); settings: at 0.1 µM;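 further: reported value is the mean percent inhibition of NEK9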
# T7 sequence (whole entry): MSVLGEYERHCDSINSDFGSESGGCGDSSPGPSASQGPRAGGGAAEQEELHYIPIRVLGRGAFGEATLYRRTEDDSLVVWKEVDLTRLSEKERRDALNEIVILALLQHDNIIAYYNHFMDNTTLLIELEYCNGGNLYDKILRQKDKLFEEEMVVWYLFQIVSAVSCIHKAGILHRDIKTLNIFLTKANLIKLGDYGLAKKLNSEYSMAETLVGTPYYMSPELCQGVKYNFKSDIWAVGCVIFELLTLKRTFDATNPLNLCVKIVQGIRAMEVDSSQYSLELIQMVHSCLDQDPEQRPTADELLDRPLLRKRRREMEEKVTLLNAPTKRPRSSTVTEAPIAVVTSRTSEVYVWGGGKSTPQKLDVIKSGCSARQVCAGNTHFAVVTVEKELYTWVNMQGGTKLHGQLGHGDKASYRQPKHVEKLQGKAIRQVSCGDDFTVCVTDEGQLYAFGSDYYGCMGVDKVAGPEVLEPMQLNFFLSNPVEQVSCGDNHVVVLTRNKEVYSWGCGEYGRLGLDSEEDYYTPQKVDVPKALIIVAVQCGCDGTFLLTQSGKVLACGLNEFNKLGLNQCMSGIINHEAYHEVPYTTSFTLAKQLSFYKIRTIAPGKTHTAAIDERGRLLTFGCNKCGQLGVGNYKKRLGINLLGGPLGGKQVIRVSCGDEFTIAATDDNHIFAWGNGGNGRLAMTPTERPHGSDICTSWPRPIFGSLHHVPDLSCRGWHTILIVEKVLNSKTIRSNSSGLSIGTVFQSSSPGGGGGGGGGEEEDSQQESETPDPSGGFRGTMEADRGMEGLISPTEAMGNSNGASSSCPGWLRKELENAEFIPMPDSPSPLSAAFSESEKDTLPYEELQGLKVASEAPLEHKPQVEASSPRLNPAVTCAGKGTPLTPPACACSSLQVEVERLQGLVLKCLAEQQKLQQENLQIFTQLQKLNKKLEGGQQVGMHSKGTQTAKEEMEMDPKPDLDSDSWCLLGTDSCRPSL
# Casein kinase II subunit alpha (Homo sapiens), sequence (P68400 whole entry, looked up): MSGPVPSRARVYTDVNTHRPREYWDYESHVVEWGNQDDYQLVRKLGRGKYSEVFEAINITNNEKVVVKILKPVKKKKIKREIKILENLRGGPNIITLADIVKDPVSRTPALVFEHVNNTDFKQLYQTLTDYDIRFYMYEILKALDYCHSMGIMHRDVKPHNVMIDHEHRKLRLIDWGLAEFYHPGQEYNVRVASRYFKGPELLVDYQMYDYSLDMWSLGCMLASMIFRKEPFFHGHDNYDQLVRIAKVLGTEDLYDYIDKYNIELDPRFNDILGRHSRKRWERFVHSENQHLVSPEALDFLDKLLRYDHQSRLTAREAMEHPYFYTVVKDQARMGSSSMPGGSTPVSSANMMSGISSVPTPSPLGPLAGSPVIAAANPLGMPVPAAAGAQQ
# Serine/threonine-protein kinase Nek7 (Homo sapiens), sequence (Q8TDX7 whole entry, looked up): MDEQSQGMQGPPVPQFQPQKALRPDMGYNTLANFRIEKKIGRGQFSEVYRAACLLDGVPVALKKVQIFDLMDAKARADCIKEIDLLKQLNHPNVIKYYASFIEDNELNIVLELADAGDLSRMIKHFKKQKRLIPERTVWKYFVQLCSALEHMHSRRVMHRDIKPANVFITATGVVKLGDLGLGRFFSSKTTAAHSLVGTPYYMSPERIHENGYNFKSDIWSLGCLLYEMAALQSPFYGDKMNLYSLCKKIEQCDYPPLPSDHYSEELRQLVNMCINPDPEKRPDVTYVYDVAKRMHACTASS
# Serine/threonine-protein kinase Nek6 (Homo sapiens), sequence (Q9HC98 whole entry): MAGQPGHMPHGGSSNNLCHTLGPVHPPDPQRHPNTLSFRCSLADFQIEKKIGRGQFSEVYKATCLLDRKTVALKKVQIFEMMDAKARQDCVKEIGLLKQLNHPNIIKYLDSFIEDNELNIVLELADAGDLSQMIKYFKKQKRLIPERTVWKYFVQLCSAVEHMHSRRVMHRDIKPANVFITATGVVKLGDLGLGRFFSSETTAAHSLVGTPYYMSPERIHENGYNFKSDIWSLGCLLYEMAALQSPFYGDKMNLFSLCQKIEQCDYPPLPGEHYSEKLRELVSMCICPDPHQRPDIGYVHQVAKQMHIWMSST
# Sphingosine kinase 1 (Homo sapiens), sequence (Q9NYA1 whole entry): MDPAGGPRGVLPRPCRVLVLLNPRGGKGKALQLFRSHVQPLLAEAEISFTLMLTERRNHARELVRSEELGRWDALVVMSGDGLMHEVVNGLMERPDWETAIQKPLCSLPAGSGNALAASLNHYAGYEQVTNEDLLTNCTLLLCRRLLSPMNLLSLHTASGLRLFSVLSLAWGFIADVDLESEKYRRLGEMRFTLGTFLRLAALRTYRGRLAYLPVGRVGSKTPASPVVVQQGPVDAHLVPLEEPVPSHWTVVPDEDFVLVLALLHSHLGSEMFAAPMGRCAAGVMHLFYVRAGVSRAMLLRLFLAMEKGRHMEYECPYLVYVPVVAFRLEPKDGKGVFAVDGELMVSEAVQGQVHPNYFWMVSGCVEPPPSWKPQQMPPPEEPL
Structure (SMILES),inhibition [1] [%],inhibition [2] [%],inhibition [3] [%],inhibition [4] [%],inhibition [5] [%],inhibition [6] [%],inhibition [7] [%],inhibition [8] [%],inhibition [9] [%],inhibition [10] [%],inhibition [11] [%],inhibition [12] [%],inhibition [13] [%],inhibition [14] [%],inhibition [15] [%],inhibition [16] [%],inhibition [17] [%],inhibition [18] [%],inhibition [19] [%],inhibition [20] [%]
CCn1c(-c2nonc2N)nc2cncc(C(=O)N3CC[C@H](N)C3)c21,-5.44,0.23,-0.8,3.78,3.7,14,18.8,7.24,5.79,13.8,36.1,1.89,3.47,5.3,6.1,0.64,5.91,6.16,7.48,11.8
CCn1c(-c2nonc2N)nc2c(C#CC(C)(C)O)nc(OC[C@@H](N)c3ccccc3)cc21,2.57,-1.25,-2.35,0.95,1.36,4.77,2.26,-2.58,-1.93,0.47,34.9,0.04,3.08,-1.09,1.53,-0.14,3.35,0.12,-0.33,-3.59
